Assay results taken from ChEMBL document CHEMBL1157539, “Thousands of chemical starting points for antimalarial lead identification” (Nature, 2010).

Assays:
Type in all cases: functional
Plasmodium falciparum [1] = test: GSK_TCMDC: Inhibition of Plasmodium falciparum 3D7 in whole red blood cells, using parasite LDH activity as an index of growth. Test compounds present at 2uM
Plasmodium falciparum [2] = test: GSK_TCMDC: Inhibition of Plasmodium falciparum Dd2 in whole red blood cells, using parasite LDH activity as an index of growth. Test compounds present at 2uM
HepG2 = test: GSK_TCMDC: Percent inhibition of human HepG2 cell line. Test compounds present at 10uM.

Compound `O=C(/C=C/c1ccc(Cl)c(Cl)c1)NCCCCCN1CCC(c2c[nH]c3cc(O)ccc23)CC1` has an Inhibition (Plasmodium falciparum [1]) of 100%, an Inhibition (Plasmodium falciparum [2]) of 2% and an Inhibition (HepG2) of 32%.

`CCN(CCCN1CCCCC1)c1cc(C)nc(Nc2ccc(Br)cc2F)n1.O=C(O)C(F)(F)F` was tested, and the Inhibition (Plasmodium falciparum [1]) was 95%, the Inhibition (Plasmodium falciparum [2]) was 24% and the Inhibition (HepG2) was 32%.

`Cc1cccc2nc(-c3ccc(-c4ccc(CN5CCCC(O)C5)cc4)s3)[nH]c12.O=C(O)C(F)(F)F` (configuration not stated) gave an Inhibition (Plasmodium falciparum [1]) of 100%, an Inhibition (Plasmodium falciparum [2]) of 29% and an Inhibition (HepG2) of 38%.

Work on `O=S1(=O)NC2(CCN(CCc3ccc(Cl)cc3)CC2)Nc2cc(F)cc(F)c21` yielded an Inhibition (Plasmodium falciparum [1]) of 86%, an Inhibition (Plasmodium falciparum [2]) of 5% and an Inhibition (HepG2) of 7%.

`CCCC[C@H](NC(=O)OC(C)(C)C)C(=O)Nc1ccc(Cc2ccc(NC(=O)[C@H](CCCC)NC(=O)OC(C)(C)C)cc2)cc1` showed an Inhibition (Plasmodium falciparum [1]) of 95%, an Inhibition (Plasmodium falciparum [2]) of 71% and an Inhibition (HepG2) of 5%.

In the case of `CNS(=O)(=O)c1ccc2c(c1)nc(C1CCN(CC3CCC(NC(=O)/C=C/c4ccc(Cl)c(Cl)c4)CC3)CC1)n2C` (configuration not stated), the Inhibition (Plasmodium falciparum [1]) is reported as 100%, the Inhibition (Plasmodium falciparum [2]) is reported as 96% and the Inhibition (HepG2) is reported as 5%.

`Cc1cc(N)nc2ccc(-c3cccc(CN)c3)cc12` was tested, and the Inhibition (Plasmodium falciparum [1]) was 100%, the Inhibition (Plasmodium falciparum [2]) was 59% and the Inhibition (HepG2) was 2%.

`COc1cccc(CN2CCN(C(c3ccccc3)c3ccccc3)CC2)c1O.O=C(O)C(=O)O` was tested, and the Inhibition (Plasmodium falciparum [1]) was 99%, the Inhibition (Plasmodium falciparum [2]) was 98% and the Inhibition (HepG2) was 6%.

In the case of `CN(C)CCNc1ncnc2c1[nH]c1ccc(Cl)cc12`, the Inhibition (Plasmodium falciparum [1]) is reported as 100%, the Inhibition (Plasmodium falciparum [2]) is reported as 8% and the Inhibition (HepG2) is reported as 7%.

`Br.CC1(C)NC(N)=NC(=N)N1OCCCCCOc1ccccc1` gave an Inhibition (Plasmodium falciparum [1]) of 95%, an Inhibition (Plasmodium falciparum [2]) of 97% and an Inhibition (HepG2) of 61%.

`CCOc1ccc(C(=O)N2CCOC(CCN3CCC(c4ccccc4)CC3)(c3ccc(Cl)c(Cl)c3)C2)cc1` (configuration not stated) was tested, and the Inhibition (Plasmodium falciparum [1]) was 88%, the Inhibition (Plasmodium falciparum [2]) was 71% and the Inhibition (HepG2) was 14%.

With `Br.CC1(C)NC(N)=NC(=N)N1OCCc1ccc(N)cc1` the Inhibition (Plasmodium falciparum [1]) was 93%, the Inhibition (Plasmodium falciparum [2]) was 95% and the Inhibition (HepG2) was 65%.

For `Cc1cc(OCC(=O)Nc2ccc(-c3nc4ccccc4[nH]3)cc2)cc(C)c1Cl`, the Inhibition (Plasmodium falciparum [1]) was 99%, the Inhibition (Plasmodium falciparum [2]) was 0% and the Inhibition (HepG2) was 5%.

For `O=c1cc(NCCCNCc2cccc(SC(F)(F)F)c2)[nH]c2ccccc12`, the Inhibition (Plasmodium falciparum [1]) was 100%, the Inhibition (Plasmodium falciparum [2]) was 94% and the Inhibition (HepG2) was 0%.

In the case of `O=C(NC1CCN(CCC[C@]2(c3ccc(Cl)c(Cl)c3)CCCN(C(=O)c3ccccc3)C2)CC1)c1ccc(Cl)cc1`, the Inhibition (Plasmodium falciparum [1]) is reported as 95%, the Inhibition (Plasmodium falciparum [2]) is reported as 4% and the Inhibition (HepG2) is reported as 56%.

Work on `Cl.N=C(NCCc1ccc(Cl)cc1)c1ccc(Cl)c(Cl)c1` yielded an Inhibition (Plasmodium falciparum [1]) of 100%, an Inhibition (Plasmodium falciparum [2]) of 42% and an Inhibition (HepG2) of 43%.

In the case of `CC(C)NCc1ccc(-c2cccc(-c3nc4cc(C(F)(F)F)ccc4[nH]3)c2)cc1.O=C(O)C(F)(F)F`, the Inhibition (Plasmodium falciparum [1]) is reported as 100%, the Inhibition (Plasmodium falciparum [2]) is reported as 100% and the Inhibition (HepG2) is reported as 21%.

In the case of `NC1CCN(Cc2cccc(-c3cccc(-c4nc5ccccc5[nH]4)c3)c2)C1.O=C(O)C(F)(F)F` (configuration not stated), the Inhibition (Plasmodium falciparum [1]) is reported as 100%, the Inhibition (Plasmodium falciparum [2]) is reported as 0% and the Inhibition (HepG2) is reported as 14%.

Compound `CCC(=O)Nc1ccc(C(O)CN2CCC3(C=Cc4ccccc4O3)CC2)cc1` (configuration not stated) has an Inhibition (Plasmodium falciparum [1]) of 93%, an Inhibition (Plasmodium falciparum [2]) of 47% and an Inhibition (HepG2) of 48%.

In the case of `CN(CCN1CCC(c2c[nH]c3ccccc23)CC1)C(=O)OCCCCCNC(=O)/C=C/c1ccc(Cl)c(Cl)c1`, the Inhibition (Plasmodium falciparum [1]) is reported as 95%, the Inhibition (Plasmodium falciparum [2]) is reported as 44% and the Inhibition (HepG2) is reported as 39%.

`Cc1nc(-c2cccc(C(=O)N(Cc3cncn3Cc3cccc(C(F)(F)F)c3)CC3CC3)c2)cs1` showed an Inhibition (Plasmodium falciparum [1]) of 97%, an Inhibition (Plasmodium falciparum [2]) of 17% and an Inhibition (HepG2) of 7%.

`COc1cc2ncnc(NCCc3ccccc3Cl)c2cc1OC` was tested, and the Inhibition (Plasmodium falciparum [1]) was 88%, the Inhibition (Plasmodium falciparum [2]) was 11% and the Inhibition (HepG2) was 0%.

`CC(C)(C)CC(C)(C)c1ccc(O)c(CNC2CCCCC2)c1.Cl` was tested, and the Inhibition (Plasmodium falciparum [1]) was 98%, the Inhibition (Plasmodium falciparum [2]) was 99% and the Inhibition (HepG2) was 92%.

For `COc1ccc(-c2ccccc2OCCCNc2nc(NCCc3ccc(O)cc3)nc(N3CCNCC3)n2)cc1.O=C(O)C(F)(F)F`, the Inhibition (Plasmodium falciparum [1]) was 99%, the Inhibition (Plasmodium falciparum [2]) was 3% and the Inhibition (HepG2) was 36%.

For `Cl.O=c1cc(NCCCNCc2scc3c(Cl)cc(C(F)(F)F)nc23)[nH]c2ccccc12`, the Inhibition (Plasmodium falciparum [1]) was 99%, the Inhibition (Plasmodium falciparum [2]) was 21% and the Inhibition (HepG2) was 9%.

`Cc1cc(OCCCN2CCC(NS(=O)(=O)c3cccc(Br)c3)CC2)c2ccccc2n1` was tested, and the Inhibition (Plasmodium falciparum [1]) was 95%, the Inhibition (Plasmodium falciparum [2]) was 28% and the Inhibition (HepG2) was 28%.

Compound `CCCCCc1cc(OCCN(C)C)cc2c1C(=O)CC(C)(C)O2.Cl` has an Inhibition (Plasmodium falciparum [1]) of 98%, an Inhibition (Plasmodium falciparum [2]) of 0% and an Inhibition (HepG2) of 5%.

`O=C(Nc1cccc(CN2CCCN(Cc3ccc4c(c3)OCO4)CC2)c1)c1ccc(-c2ccccc2)cc1.O=C(O)C(F)(F)F` gave an Inhibition (Plasmodium falciparum [1]) of 90%, an Inhibition (Plasmodium falciparum [2]) of 19% and an Inhibition (HepG2) of 48%.

`Nc1nc(N)c2nc(C3CC=CCC3)c(N)nc2n1` (configuration not stated) gave an Inhibition (Plasmodium falciparum [1]) of 95%, an Inhibition (Plasmodium falciparum [2]) of 0% and an Inhibition (HepG2) of 67%.
